Screening data from PubChem.
Marburg entry inh: qHTS for inhibitors of binding or entry into cells for Marburg Virus; 300,000 compounds, 1.8% hits; AID 540276, 2011; Potency, µM (top dose mostly 37.8 µM), without a hit: top-dose activity change, negative = inhibition, hits mostly inhibitors; Marburg virus pseudotyped entry inhibition, cell reporter; calls by dose curve; tested in HEK293 cells; note: potency is the fitted concentration of half-maximal effect; % is set by controls: 0 for no effect and ±100 for the full control effect
Pf growth 96h: Primary qHTS for delayed death inhibitors of the malarial parasite plastid, 96 hour incubation; 320,000 compounds, 6.9% hits; Potency, µM (highest dose often 28.7 µM), inactives show at the highest dose activity change, negative = inhibition, most hits filed as inhibitors; P. falciparum luciferase reporter growth, 96 h; note: potency is the fitted concentration of half-maximal effect; % is set by controls: 0 for no effect and ±100 for the full control effect
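P. falciparum expressing integrated firefly luciferase grown in erythrocytes (2% hematocrit, 0.05% parasitemia final) with compounds for 96 hours at 37 C, 5% CO2. Growth inhibition read as loss of luminescence after adding luciferase detection reagent.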
Cycloheximide cs: Cycloheximide Counterscreen for Small Molecule Inhibitors of Shiga Toxin. cell reporter, cycloheximide protein synthesis inhibition counterscreen. 300,000 compounds, 12% hits. max response, %; in the data active = max response mostly above about 13%, no sharp cut-off; inactive = mostly below about 14%; note: read at 38.3 µM for the half of the compounds with a filed dose; 0% is about no effect
Lassa entry inh: qHTS for Inhibitors of binding or entry into cells for Lassa Virus; AID 540256, 2011; Lassa virus pseudotype entry inhibition, cell reporter; 300,000 compounds, 1.2% hits; Potency, µM (titrated, usually from 37.9 µM), for inactives: at the highest dose activity change, negative = inhibition, hits mostly inhibitors; calls by dose curve; tested in HEK293 cells; note: potency is the fitted concentration of half-maximal effect; % is set by controls: 0 for no effect and ±100 for the full control effect; nearly all actives have a fitted effect of over 50% in size
Pf growth 48h: Primary qHTS for delayed death inhibitors of the malarial parasite plastid, 48 hour incubation; P. falciparum luciferase growth in erythrocytes, 48 h; Potency, µM (titrated, usually from 28.7 µM), for inactives: at the top dose activity change, negative = inhibition, usual class: inhibitors; 310,000 compounds, 5.9% hits; AID 504832, 2011; note: potency is the fitted concentration of half-maximal effect; % is set by controls: 0 for no effect and ±100 for the full control effect
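Growth was read as firefly luciferase luminescence after a 48 h, 37 C, 5% CO2 exposure of compounds to reporter-bearing P. falciparum cultures (0.1% parasitemia, 2% hematocrit final) in Albumax-supplemented RPMI 1640.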
Shiga toxin inh: A qHTS for Small Molecule Inhibitors of Shiga Toxin. Vero cells, Shiga toxin protein synthesis inhibition reporter. 290,000 compounds, 9.2% hits. AID 2315, 2010. inhibition, % at 38.7 µM; in the data active = inhibition mostly above about 28%, no sharp cut-off; inactive = mostly below about 43%; note: 0% is about no effect
* = called active by the depositor; i = inactive; u = inconclusive; x = not tested or not shown; [ ] = another dose, or the depositor's remark. Most compounds without a hit are left out; they make up all but 19% or so of the library. Unless noted, calls come from the whole dose curve; as a rule, active = well fitted inhibition curve with a large enough effect; inconclusive = small, poorly fitted or top-dose-only effect, or another doubt; inactive = no such curve, though single readings can be large or run the other way.

SMILES | Marburg entry inh | Pf growth 96h | Cycloheximide cs | Lassa entry inh | Pf growth 48h | Shiga toxin inh
O=C(NCCc1ccccc1)c1ccc(NCC2CCCO2)c([N+](=O)[O-])c1 (stereo not drawn) | 11%[46.1 µM] | 27% | 43* | u | 87% | 117*
Cc1ccc(C)c2c1cc(C)c1nnc(SCC(=O)c3cccs3)n12 | u | u | -1 | 1% | 1% | -6
COc1ccc(C(=O)N2CCC(n3c(C)nc4cc(F)ccc43)CC2)cc1OC | 20% | x | 26 | -13% | x | -7
CCOC(=O)Cc1csc(SCC(=O)NC2CCCCC2)n1 | -17% | u | -1 | -1% | 14% | 19
Cc1ccc(SCC(=O)NNC(=O)CNC(=O)c2ccccc2F)cc1 | -4%[46.1 µM] | x | x | 8%[46.1 µM] | x | x
CCOc1ccc(-n2c(CCC(=O)O)ccc2-c2ccc(Br)cc2)cc1 | 27%[46.1 µM] | x | x | -21%[46.1 µM] | x | x
Clc1ccc(Nc2c(-c3cccs3)nc3ccc(Cl)cn23)cc1 | u | x | x | 22%[46.1 µM] | x | x
CC(C)n1nnc2ccccc2c1=O | 9% | -3% | -3 | 1% | 45% | 19
O=C(/C=C/c1ccco1)Nc1ccc(C(=O)N2CCOCC2)cc1 | 3% | 9.3µM* | 12 | 22% | 2% | 26
COc1cc(/C=N/NC(=O)COc2ccccc2[N+](=O)[O-])ccc1OC(=O)c1ccco1 | u | u | 11 | 1% | 66% | -9
CCCN(CCC)CCCNC(=O)c1cc2c(=O)n(CC)c3ccccc3c2s1 | 10µM* | u | -6 | u | -18%[0.00184 µM] | -6
CN(c1ccccc1)S(=O)(=O)c1ccc(C(=O)NCc2ccccn2)cc1 | -6%[46.1 µM] | -1% | 9 | -3% | 20% | 1
Brc1ccc2nc(N3CCN(c4ccccc4)CC3)sc2c1 | 2%[46.1 µM] | 260% | 47* | 19% | 230% | 156*
O=C(CSCc1ccc(Cl)cc1)c1ccco1 | -5% | 27% | 21* | x | 2% | 73
CC(C)C[C@H]1CN=C(N(C)C)N1CCCCc1ccccc1 | x | u | x | x | 5.2µM* | x
COc1ccc(C(=O)NC(=O)NC2(C(Cl)(Cl)Cl)OCCO2)cc1 | u | 169% | 51* | u | 170% | 76*
O=C(NCCc1ccccc1)c1ccc(NS(=O)(=O)c2ccc3[nH]c(=O)[nH]c3c2)cc1 | -4% | 56% | x | u | 52% | x
COc1cccc2oc(-c3ccccc3)cc(=O)c12 | x | x | 29* | x | x | 33*
CC(OC(=O)c1cccnc1SCc1cc(=O)n2ccccc2n1)c1ccccn1 (stereo not drawn) | 6% | 69% | 8 | -1% | x | 16
COc1nc(NC(C)(C)C)nc(Oc2ccc(=O)n(C)n2)n1 | x | 12µM* | -6 | x | x | -9
CCc1c(C)sc2nc3c(C(=O)N4CCOCC4)cc(C(=O)c4cc(F)ccc4O)cn3c(=O)c12 | u | 2.1µM* | 5 | 5%[46.1 µM] | u | 12
Cc1ccc(Nc2ccc(NCc3ccccc3)nn2)cc1C | 12% | u | 33* | -4% | u | 68*
Cc1ccc(C)c(OCc2cc(C(=O)N3CCc4sccc4C3)no2)c1 | 3% | -23% | -2 | 26% | 7% | -27
CCn1c(O)c(/C=C2\C=Nc3ccccc32)sc1=O | x | 7.4µM* | 34* | x | 82% | 78*
Cn1c(N)c(C(=O)CSc2nc3ccccc3c(=O)n2CCCN2CCOCC2)c(=O)n(C)c1=O | x | 8% | -1 | x | -7% | -10
SMILES | Marburg entry inh | Pf growth 96h | Cycloheximide cs | Lassa entry inh | Pf growth 48h | Shiga toxin inh
Cn1nnc2sc3c(c2c1=O)CCCC3 | -6% | u | 7 | -1% | u | -14
CCOC(=O)C1C(c2ccc(O)c(O)c2)NC(=S)NC1(O)C(F)(F)F (stereo not drawn) | 0% | 12µM* | 8 | 4% | 34% | -13
CCOC(=O)c1c(C)[nH]c(N=Nc2ccc(C)cc2C)c1C | u | 47% | 37* | 8% | 0% | 183*
Cc1ccc(S(=O)(=O)N/N=C\c2ccc3c(c2)OCO3)cc1C | 14%[46.1 µM] | 35% | 5 | u | 23% | -15
CN(C)CCCN(C(=O)COc1ccccc1)c1nc2cc3c(cc2s1)OCCO3 | x | u | 24* | x | 54% | 18
COc1cc(C(=O)Nc2cccc(-n3cnnn3)c2)cc(Cl)c1OC | x | u | -1 | x | 9.3µM* | -3
CSCCOC(=O)COc1ccc(/C=N/NC(=O)c2c(Cl)cnn2C)cc1 | 6% | 0% | -1 | 16% | 5% | 13
CC1=NN(C(=O)c2ccccc2-n2cccc2)C(O)(C(F)(F)F)C1 (stereo not drawn) | -2% | -15% | -2 | 10% | 0% | 3
COc1ccccc1[C@H]1C(c2cccc(C)c2)=NN(c2ccccc2)[C@@H]1CO | x | x | 12 | x | x | i
Cc1nc(N/N=C/c2cccc(F)c2)cc(N2CCOCC2)n1 | 7.9µM* | 9.3µM* | 2 | -20% | u | -3
Cc1ccc(CNCC(O)(c2ccccc2)c2ccc(F)cc2)cc1 (stereo not drawn) | u | 0% | 4 | 15% | u | -13
COc1ccc(NS(=O)(=O)c2ccc(C(=O)N3CCN(Cc4ccccc4)CC3)cc2)cc1 | x | u | 6 | x | u | 34
CN1CCN(C(=O)CSc2nc(-c3cccs3)cc(-c3cccs3)c2C#N)CC1 | u | 2.1µM* | -1 | u | u | -6
CCOC(=O)CNC(=O)CSc1ncnc2c1cnn2-c1ccc(OC)cc1 | 11µM* | x | 29* | u | u | 16
CC(=O)N1CCc2cc(C(=O)CN3CCN(c4cccc(Cl)c4)CC3)ccc21 | x | -1% | 2 | x | x | -5
N#Cc1ccc(CSC2=NCCN2)cc1 | u | u | 13 | u | u | 36
O=C(CCS(=O)(=O)c1ccc(F)cc1)N1CCOCC1 | u | 8% | 14* | x | 49% | 46*
CCOc1ncccc1C(=O)Nc1nc(C(C)(C)C)cs1 | x | u | 20 | x | 5% | 32
Clc1ccc(CSc2snnc2-c2ccccc2)cc1 | u | u | 23* | -36% | 13µM* | 27
